For orientation: inhibition means the drop in the measured response relative to a control, in per cent.

Out of some 300,000 compounds screened, about 480 (0.16%) were called active. A selection follows. Entries with a potency or affinity are not part of this list. Unmarked numbers belong to inactive results.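 How the source made its calls: active means inhibition over 29.93%, a cutoff 3 SD above the screen mean, later confirmed by dose response; inconclusive means inhibition over 29.93% but no dose response follow-up; inactive means inhibition at most 29.93% or unconfirmed.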

This experiment can be described thus: inhibitors of PhoP regulon expression, primary screen, Salmonella Typhimurium, GFP reporter (AID 1863).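 Further: 0% = low Mg2+ inducing control and 100% = high Mg2+ repressing control.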 The conditions noted are these: S. Typhimurium PhoP-regulated promoter GFP reporter, 4 h; at 50 µM; stronger effect = higher value.
Consider `COC(=O)c1ccc(Nc2c([N+](=O)[O-])ccc3nonc23)cc1`, for which the inhibition is -2.08%.

For `Cc1ccc(S(=O)(=O)N(C)C)cc1NC(=O)COC(=O)COc1ccc2c(c1)CCC2`, the inhibition is -2.74%.

Regarding `Cc1cc(Nc2ccccc2O)c2ccccc2n1`, the inhibition was 8.86%.

On to `Cc1cccc(Nc2nc3ccccc3s2)c1C`, for which the inhibition is 6.62%.

Take `Cc1cc(Nc2ccccc2)nc2cc(O)ccc12`: the inhibition was 60.3%.

As for `Cc1cc(N2CCC(C)CC2)nc2cccc(O)c12`, the inhibition is 11.4%.

For `CCOc1ccc(NC(=O)CSc2nc3cccnc3n2CCOC)cc1`, the inhibition is 8.6%.

Consider `O=C(NC(=S)N1CCN(C/C=C/c2ccccc2)CC1)c1cccnc1`, for which the inhibition is -1.23%.

On to `Cc1cc(C)n(-c2nc(NCCO)c3c4c(sc3n2)CCCC4)n1`, for which the inhibition is 1.98%.

With `Cc1cc(C)n(-c2nc(NCCCN(C)C)c3c4c(sc3n2)CCCC4)n1`, the inhibition is -3.42%.

With `Cn1cc(C(=O)NCc2cccnc2)c(=O)c2cc(S(=O)(=O)N3CCCCCC3)ccc21`, the inhibition was 1.24%.

Take `CS(=O)(=O)N(Cc1ccc(C(=O)NCCSCc2ccco2)cc1)c1ccccc1`: the inhibition is -4.62%.

In the case of `Cc1cccc(N2CCN(C(=O)c3ccnn3C)CC2)c1C`, the inhibition was 0.84%.

As to `COCCNCC(O)CON=C1c2ccccc2-c2ccccc21` (configuration not stated), the inhibition is -2.34%.

As to `CC(C)(C)NCC(O)CON=C1c2ccccc2-c2ccccc21` (configuration not stated), the inhibition was -0.28%.

Turning to `Cc1n[nH]c(=S)n1-c1cccc(Cl)c1`, the inhibition was -6.91%.

Take `CCN(CC)CCCNC(=O)c1cn(CC)c2cc(N3CCN(C(=O)c4ccco4)CC3)c(F)cc2c1=O`: the inhibition was 14.4%.

`CCN(CC)CCNC(=O)c1cn(CC)c2cc(N3CCN(C)CC3)c(F)cc2c1=O`: the inhibition is 25.1%.

As for `CCn1cc(C(=O)NCc2ccc3c(c2)OCO3)c(=O)c2cc(F)c(N3CCN(C)CC3)cc21`, the inhibition is 6.63%.

With `CC1(C)S/C(=N/N=C/c2cccs2)NC1=O`, the inhibition was 0.99%.

In the case of `Cc1ccc(C)c(N2CCN(c3ccc([N+](=O)[O-])cn3)CC2)c1`, the inhibition was 1.13%.

Turning to `Cn1c(CNC(=O)c2ccc3c(c2)OCO3)nnc1SCC(=O)Nc1ccc(F)cc1`, the inhibition was 2.02%.

For `COc1ccc(Br)cc1CN(C)C(=O)c1ccccc1OCc1c(C)noc1C`, the inhibition was -8.01%.

As for `Cc1ccc(N(CC(=O)NC2CCCCC2)S(=O)(=O)c2c(C)noc2C)cc1`, the inhibition is 6.34%.

As to `CC(C)(CO)NCc1c(OCc2ccc(Cl)cc2)ccc2ccccc12`, the inhibition is -7.49%.

As for `CC(O)CNCCNCc1c(OCc2ccccc2)ccc2ccccc12` (configuration not stated), the inhibition is 32.8%.

As to `COc1ccc(S(=O)(=O)N2CCC(NC(=O)C3CCCCC3)CC2)cc1`, the inhibition was 4.35%.

For the compound `Cc1ccc(-c2ccc(=O)n(CC(=O)NCc3ccco3)n2)cc1`, the inhibition is 6.56%.

Turning to `COc1ccc(NC(=O)C2CCN(S(=O)(=O)c3ccc(OC)c(OC)c3)CC2)c(OC)c1`, the inhibition was 5.61%.

As for `CCOC(=O)C(=O)Nc1ccccc1C(=O)OCC`, the inhibition was 9.09%.

Consider `CCOC(=O)c1cnc(-c2ccccc2O)nc1Cl`, for which the inhibition is 3.92%.

As to `C[C@@H]1CC=C[C@H]2[C@H]1C(=O)N(Cc1ccccc1)[C@H]2c1ccc(-c2ccc(F)cc2)cc1F`, the inhibition was -3.92%.

In the case of `Cc1cc(C)c2[nH]c(=O)c(C(c3nnnn3CC3CCCO3)N3CCCC(C)C3)cc2c1` (configuration not stated), the inhibition is -1.81%.

Take `O=[N+]([O-])c1ccc(CSc2nc3ccccc3o2)cc1`: the inhibition is 8.78%.

For `O=[N+]([O-])c1ccc(Cl)cc1Sc1nc2ccccc2o1`, the inhibition was 0.44%.

On to `O=S(=O)(Nc1nccs1)c1cnc(Cl)c(Br)c1`, for which the inhibition was -2.83%.

As for `Cc1cc(C(=O)CN2C(=O)NC3(CCCc4ccccc43)C2=O)c(C)n1Cc1cccs1` (configuration not stated), the inhibition was 8.89%.

Take `CSCCC(NC(=O)c1cccc([N+](=O)[O-])c1)C(=O)OCC(=O)N1CCCC1=O` (configuration not stated): the inhibition is 1.97%.

Consider `CCN=C1SC(CC(=O)NC2CCCCC2)C(=O)N1CC` (configuration not stated), for which the inhibition is 8.13%.

`Clc1ccc(C[n+]2cc(-c3ccccc3)n3c2CCCCC3)c(Cl)c1`: the inhibition was 8.08%.

`Cc1ccc(C[n+]2cc(-c3ccc(Cl)cc3)n3c2CCC3)cc1`: the inhibition is 31.5%.

Regarding `Cc1ccc(-c2c[n+](Cc3ccc(Cl)cc3)c3n2CCC3)cc1`, the inhibition is -4.34%.

`Clc1ccc(-c2c[n+](Cc3cccc(Cl)c3)c3n2CCC3)cc1`: the inhibition was 5.53%.

`COC(=O)C(C)(C(=O)OC)c1ccc(C(F)(F)F)cc1[N+](=O)[O-]`: the inhibition is -5.58%.

On to `C=CCN1C(=O)C(CC(=O)Nc2ccc(OCC)cc2)N(Cc2ccccn2)C1=S` (configuration not stated), for which the inhibition was -2.55%.

Consider `Cc1ccc(NC(=S)N2CCOCC2)c(C)c1`, for which the inhibition was -0.67%.

As to `CN1C(=O)C(O)(CC(=O)c2cccs2)c2ccccc21` (configuration not stated), the inhibition was -3.39%.

Take `O=C1C(=O)N(CC2CCCO2)C(c2ccccc2[N+](=O)[O-])/C1=C(/O)c1ccccc1` (configuration not stated): the inhibition is 2.01%.

In the case of `CC1(C)CC(=O)C2=C(C1)OC(c1ccncc1)C(C#N)=C2N` (configuration not stated), the inhibition is -4.82%.

Turning to `O=C(NC1CCCCC1)C1CCN(c2cnccn2)CC1`, the inhibition was 17.7%.

As for `O=C(NC(Cc1ccccc1)C(=O)NCc1ccccn1)c1ccco1` (configuration not stated), the inhibition is 1.32%.

As to `Nc1nc2ccccc2n1CCOc1ccc(Cl)cc1`, the inhibition is 11.6%.

Turning to `Cc1ccc(Cn2c(N)nc3ccccc32)cc1`, the inhibition is 11.5%.

With `CCn1c(N)nc2ccccc21`, the inhibition is 5.85%.

`Nc1nc2ccccc2n1CCOc1ccc(F)cc1`: the inhibition is 10.1%.

Consider `CC(NC(=O)c1ccco1)C(=O)OCC(=O)c1ccc(Cl)s1` (configuration not stated), for which the inhibition is -10.8%.

On to `CN1C(C(=O)Nc2ncccn2)=C(O)c2ccccc2S1(=O)=O`, for which the inhibition is 5.72%.

As to `COc1cc(C(=O)NCc2nnc(SCC(=O)Nc3cc(C)on3)o2)cc(OC)c1OC`, the inhibition is -1.06%.

Take `CCOC(CNC(=O)Cn1nc(Cc2ccncc2)c2ccccc2c1=O)OCC`: the inhibition is 1.12%.

For `CCN(CC)c1ccc(/C=N/Nc2nc(C)cc(=O)[nH]2)c(O)c1`, the inhibition is 6.35%.

Regarding `Cc1ccccc1/C=N/Nc1nc2ccccc2[nH]1`, the inhibition is -7.4%.

Turning to `COc1ccc(O)c(/C=N/Nc2nc3ccccc3[nH]2)c1`, the inhibition is -9.48%.

`CCN(CC)c1ccc(/C=N/Nc2ccccc2)c(O)c1`: the inhibition was 7.3%.

On to `CC1=C(C(N)=O)C(c2ccccn2)n2nc(SCc3ccccc3)nc2N1` (configuration not stated), for which the inhibition is 1.82%.

Take `CCCCSc1nc2c(=O)[nH][nH]c(=O)c2n1Cc1ccccc1`: the inhibition is -7.79%.

Take `Cc1ccc(NC(=O)NNC(=O)c2ccccc2)cc1`: the inhibition is 3.02%.

Regarding `C#CCOCCOCCOCCNc1nc(N2CCN(C(=O)CCCCCCCCCCNC(=O)[C@H](CO)n3cc(CCCSC)nn3)CC2)nc(N2CCN(C(=O)CCCCCCCCCCNC(=O)[C@H](CCCN=C(N)N)n3cc(C[C@@H](C)CC)nn3)CC2)n1`, the inhibition is 4.93%.

`C#CCOCCOCCOCCNc1nc(N2CCN(C(=O)CCCCCCCCCCNC(=O)[C@H]([C@@H](C)CC)n3cc(CCCCCN)nn3)CC2)nc(N2CCN(C(=O)CCCCCCCCCCNC(=O)[C@H]([C@@H](C)CC)n3cc(CCCCN=C(N)N)nn3)CC2)n1`: the inhibition was 11.9%.

As to `C#CCOCCOCCOCCNc1nc(N2CCN(C(=O)CCCCCCCCCCNC(=O)[C@@H](CCSC)n3cc(CCO)nn3)CC2)nc(N2CCN(C(=O)CCCCCCCCCCNC(=O)[C@H]([C@@H](C)CC)n3cc(CCCCN=C(N)N)nn3)CC2)n1`, the inhibition was 4.22%.

Consider `C#CCOCCOCCOCCNc1nc(N2CCOCC2)nc(N2CCN(C(=O)CCCCCCCCCCNC(=O)[C@H]([C@@H](C)CC)n3cc(CCCCN=C(N)N)nn3)CC2)n1`, for which the inhibition was 11.5%.

Take `C#CCOCCOCCOCCNc1nc(N2CCN(C(=O)CCCCCCCCCCNC(=O)[C@H]([C@@H](C)CC)n3cc(CCCCN=C(N)N)nn3)CC2)nc(N2CCN(C(=O)CCCCCCCCCCNC(=O)[C@H](CCCCN)n3cc(C)nn3)CC2)n1`: the inhibition was 24.6%.

As to `C#CCOCCOCCOCCNc1nc(N2CCN(C(=O)CCCCCCCCCCNC(=O)[C@H]([C@@H](C)CC)n3cc(CCCCN=C(N)N)nn3)CC2)nc(N2CCN(C(=O)CCCCCCCCCCNC(=O)[C@H](CCCCN)n3cc(C[C@@H](C)CC)nn3)CC2)n1`, the inhibition was 21.5%.

`Cc1cc(C)nc(-n2nc(C)cc2NC(=O)CNCc2ccccc2)n1`: the inhibition is 1.3%.

With `COC(=O)c1ccc(COc2ccc(/C=N/Nc3nc(C)cc(=O)[nH]3)cc2)cc1`, the inhibition was 2.45%.

On to `Cc1ccc(N2C(=O)c3cccc4c(Oc5ccccc5[N+](=O)[O-])ccc(c34)C2=O)c(C)c1`, for which the inhibition was -0.66%.

For the compound `CC(=O)c1cccc(S(=O)(=O)N(C)C2CCN(C)CC2)c1`, the inhibition is 6.64%.

Regarding `COc1cnc(-c2ccccc2)[nH]c1=O`, the inhibition is 3.46%.

Take `COc1cnc(-c2cccc(C(F)(F)F)c2)[nH]c1=O`: the inhibition was -6.31%.

As to `CCN(CC)CCNC(=O)C(=O)Nc1ccc2c(c1)N(S(=O)(=O)c1cccs1)CCC2`, the inhibition was 0.58%.

On to `CC1(C)CC(=O)c2sc(NS(=O)(=O)c3ccc(Cl)cc3)nc2C1`, for which the inhibition is -6.02%.

On to `CCn1c(CSc2nnc(-c3ccncc3)n2CCOC)nc2cc(C(=O)O)ccc21`, for which the inhibition was 1.32%.

Turning to `CC(C)(C)NCC(O)COc1ccc(Br)cc1` (configuration not stated), the inhibition was -5.49%.

For `COc1ccc(NCC(O)COc2ccc(C(C)(C)C)cc2)cc1` (configuration not stated), the inhibition is 18.9%.

With `COC(=O)c1cc(Nc2cc(C)c3c(O)cccc3n2)cc(C(=O)OC)c1`, the inhibition was 1.78%.

For `CC(=O)Nc1ccc(Nc2cc(C)c3ccccc3n2)cc1`, the inhibition was -1.27%.

On to `COc1ccc(Nc2cc(C)c3ccccc3n2)cc1`, for which the inhibition is -10.8%.

As for `Cc1ccc(Nc2cc(C)c3ccc(O)cc3n2)cc1C`, the inhibition is 59.6%.

The values above are taken from PubChem BioAssay AID1863 (Southern Research Specialized Biocontainment Screening …, 2009).
